PubChem BioAssay (NCATS)
Inconclusive results are not listed. The source made the active and inactive calls. The call rests on the fitted dose curve. Numbered stars: 1 amine (or outer) side, 2 acyl side, 3 side chain; on linkers, the order of the positions; unused ones are H or OH. Bridge positions count the residues as written; N and C are the ends. Square brackets hold non-standard residues; d marks the D form. Peptide text beside a SMILES is read from it. * marks the point of attachment. X6 = NC1=N[C@@H](O)C[C@H]([C@H](N[*:1])C(=O)[*:2])N1; ΔAla(Z-3-ureido) = NC(=O)N/C=C(\N)C(=O)O; Octanoyl(6-Me) = CCC(C)CCCCC(=O)*; β3hOrn = NCCC[C@H](N)CC(=O)*; Dab = NCC[CH](N)C(=O)O; Dap = NC[C@H](N)C(=O)O

Experiment: Primary qHTS to identify inhibitors of SARS-CoV-2 cell entry (AID 1645846); further: nearly all actives have a fitted effect of over 45% in size
Conditions: SARS-CoV-2 pseudovirus cell entry assay, luminescence; activity change, negative = inhibition: at 57.1 µM (top of the series) unless noted
Summary of the method: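 Data are normalized to wells receiving SARS-CoV-2-S pseudoparticles and those given bald particles. Entry signal was luciferase luminescence in stable hACE2 Expi293F cells, 48 hr post-infection, after 1 hr compound pretreatment.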

SMILES | activity change, negative = inhibition | outcome
CNC[C@@H]1CC[C@@H](N)[C@@H](O[C@H]2[C@H](O)[C@@H](O[C@H]3OC[C@](C)(O)[C@H](NC)[C@H]3O)[C@H](N)C[C@@H]2N)O1 | -15.6% | –
CO[C@H]1C[C@@H]2CC[C@@H](C)[C@@](O)(O2)C(=O)C(=O)N2CCCC[C@H]2C(=O)O[C@H]([C@H](C)C[C@@H]2CC[C@@H](OC(=O)C(C)(CO)CO)[C@H](OC)C2)CC(=O)[C@H](C)/C=C(\C)[C@@H](O)[C@@H](OC)C(=O)[C@H](C)C[C@H](C)/C=C/C=C/C=C/1C | -29.8% [at 27.1 µM] | –
CC(=O)OC1CCC2(C)C(=CCC3C2CCC2(C)C(c4cccnc4)=CCC32)C1 (stereo not given) | -20% | –
CC(C)(C)NCC(O)COc1ccccc1C#N (stereo not given) | -9.12% | –
CCOc1ccc(Cc2cc([C@@H]3O[C@H](CO)[C@@H](O)[C@H](O)[C@H]3O)ccc2Cl)cc1 | 0.66% | –
CO/N=C(\C(=O)N[C@@H]1C(=O)N2C(C(=O)O)=C(CSc3cnns3)CS[C@H]12)c1csc(N)n1 | -7.92% | –
O=P(O)(O)OP(=O)(O)O | -3.78% | –
CC1(C)S[C@@H]2[C@@H](N3C(=O)[C@@H](c4ccccc4)NC3(C)C)C(=O)N2[C@H]1C(=O)O | -21.4% | –
CNCC(O)c1ccc(OC(=O)C(C)(C)C)c(OC(=O)C(C)(C)C)c1 (stereo not given) | -25.4% | –
CCCCC(=O)O | -20.8% | –
NCCC[C@H](N)CC(=O)N[C@H]1CNC(=O)[C@H]([C@H]2C[C@H](O)N=C(N)N2)NC(=O)/C(=C/NC(N)=O)NC(=O)[C@H](CO)NC(=O)[C@H](CO)NC1=O (β3hOrn-[Dap]SS[ΔAla(Z-3-ureido)][X6]; lactam 1-C) | – | inactive
CS(=O)(=O)n1cc2c(n1)CN([C@H]1CO[C@H](c3cc(F)ccc3F)[C@@H](N)C1)C2 | -25.8% | –
CO/N=C(\C(=O)N[C@@H]1C(=O)N2C(C(=O)O)=C(Cn3ccc(=N)n3CCO)CS[C@H]12)c1csc(N)n1 | -19.1% | –
CN[C@H]1C(=O)N[C@@H]2Cc3ccc(cc3)Oc3cc4cc(c3O[C@@H]3O[C@H](C(=O)O)[C@@H](O)[C@H](O)[C@H]3NC(=O)CCCCCCCCC(C)C)Oc3ccc(cc3Cl)[C@@H](O)[C@@H]3NC(=O)[C@H](NC(=O)[C@@H]4NC(=O)[C@@H](NC2=O)c2cc(cc(O)c2Cl)Oc2cc1ccc2O)c1ccc(O)c(c1)-c1c(O[C@H]2O[C@H](CO)[C@@H](O)[C@H](O)[C@@H]2O)cc(O)cc1[C@@H](C(=O)NCCCN(C)C)NC3=O | 0.0393% [at 27.1 µM] | –
CNC(=O)OCc1cccc(COC(=O)NC)n1 | – | inactive
CSCCNc1nc(SCCC(F)(F)F)nc2c1ncn2[C@@H]1O[C@H](COP(=O)(O)OP(=O)(O)C(Cl)(Cl)P(=O)(O)O)[C@@H](O)[C@H]1O | -28.8% | –
COC(=S)NCCn1c([N+](=O)[O-])cnc1C | -22.7% | –
O=C(O[C@H]1C[N+]2(CCCOc3ccccc3)CCC1CC2)C(O)(c1cccs1)c1cccs1 | -28.6% | –
O=C1C(c2[nH]c3ccc(S(=O)(=O)O)cc3c2O)=Nc2ccc(S(=O)(=O)O)cc21 | -23% | –
CO[C@H]1/C=C\O[C@@]2(C)Oc3c(C)c(O)c4c(O)c(c5c(nc6cc(C)ccn65)c4c3C2=O)NC(=O)/C(C)=C\C=C/[C@H](C)[C@H](O)[C@@H](C)[C@@H](O)[C@@H](C)[C@H](OC(C)=O)[C@@H]1C | -25.8% | –

SMILES | activity change, negative = inhibition | outcome
CN(C)/C(N)=N/C(=N)N | – | inactive [setting not given]
C[C@@H]1C[C@H]2[C@@H]3CCC4=CC(=O)C=C[C@]4(C)[C@@]3(F)[C@@H](O)C[C@]2(C)[C@@]1(O)C(=O)COP(=O)(O)O | – | inactive [at 11.3 µM]
CCCC(=O)O[C@]1(C(=O)COC(=O)CC)[C@@H](C)C[C@H]2[C@@H]3CCC4=CC(=O)C=C[C@]4(C)[C@@]3(F)[C@@H](O)C[C@@]21C | – | inactive
CC(CCc1ccc(O)cc1)NCC(O)c1ccc(O)cc1 (stereo not given) | – | inactive
OC[C@H]1OC(O)C[C@@H](O)[C@@H]1O (stereo not given in full) | -11.1% | –
CC1(C)S[C@@H]2[C@H](NC(=O)C(C(=O)Oc3ccc4c(c3)CCC4)c3ccccc3)C(=O)N2[C@H]1C(=O)O (stereo not given in full) | – | inactive
C[C@H](CCC(=O)O)[C@H]1CC[C@H]2[C@@H]3[C@H](O)C[C@@H]4C[C@H](O)CC[C@]4(C)[C@H]3C[C@H](O)[C@]12C | – | inactive
NC[C@@H]1O[C@H](O[C@H]2[C@@H](O)[C@H](O[C@@H]3[C@@H](O)[C@H](N)C[C@H](N)[C@H]3O[C@H]3O[C@H](CO)[C@@H](O)[C@H](O)[C@H]3N)O[C@@H]2CO)[C@H](N)[C@@H](O)[C@@H]1O | – | inactive [at 0.702 µM]
O=C(Cc1cccs1)NC1C(=O)N2C(C(=O)[O-])=C(C[n+]3ccccc3)CSC12 (stereo not given) | -15.7% | –
COC(=O)N[C@H](C(=O)N1CCC[C@H]1C(=O)Nc1ccc([C@@H]2CC[C@@H](c3ccc(NC(=O)[C@@H]4CCCN4C(=O)[C@@H](NC(=O)OC)C(C)C)cc3)N2c2ccc(C(C)(C)C)cc2)cc1)C(C)C | -22.9% | –
CC(C)(C)C(=O)OCC(=O)[C@H]1CC[C@H]2[C@@H]3CCC4=CC(=O)CC[C@]4(C)[C@H]3CC[C@]12C | -13% | –
NC(=O)OCC(O)COc1ccc(Cl)cc1 (stereo not given) | – | inactive
CC(C=CC1=C(C)CCCC1(C)C)=CC=CC(C)=CC(=O)Oc1c(C)c(C)c2c(c1C)CC[C@@](C)(CCC[C@H](C)CCC[C@H](C)CCCC(C)C)O2 | – | inactive [at 5.25 µM]
CCC(C)CCCCC(=O)NC(CCN)C(=O)NC(C(=O)NC(CCN)C(=O)NC1CCNC(=O)C(C(C)O)NC(=O)C(CCN)NC(=O)C(CCN)NC(=O)C(CC(C)C)NC(=O)C(Cc2ccccc2)NC(=O)C(CCN)NC1=O)C(C)O (stereo not given) ({Octanoyl(6-Me)}-[Dab]T[Dab][Dab][Dab]FL[Dab][Dab]T; lactam 4-C; configuration not given here) | -13.5% [at 27.1 µM] | –
O=C[C@H](O)[C@@H](O)[C@H](O)[C@H](O)CO | – | inactive
CCCCCCCCCCCCCCCCOc1nc2ccc(C)cc2c(=O)o1 | -28.4% | –
CCCC(=O)O[C@]1(C(=O)COC(C)=O)CC[C@H]2C3C[C@H](F)C4=CC(=O)C=C[C@]4(C)[C@@]3(F)[C@@H](O)C[C@@]21C (stereo not given in full) | -5.47% | –
COC(=O)CCC(=O)CN | – | inactive
CCCCCCCCCCCC(=O)OCN1C(=O)CCc2ccc(OCCCCN3CCN(c4cccc(Cl)c4Cl)CC3)cc21 | -17.3% [at 19 µM] | –
CC(O)C(CO)NC(=O)C1CSSCC(NC(=O)C(N)Cc2ccccc2)C(=O)NC(Cc2ccccc2)C(=O)NC(Cc2c[nH]c3ccccc23)C(=O)NC(CCCCN)C(=O)NC(C(C)O)C(=O)N1 (stereo not given) | -15.6% [at 27.1 µM] | –
